# In publication PMC11062922 (Nature Chemical Biology, 2023):
# Read-outs that look alike come from different tables or passages of the source.
# Experiments:
# Parameters in all cases: species or system human, MV4-11 + K-562 + COLO205 + SK-N-BE2 + OVCAR-8
# ACVR1B = settings: read-out: apparent Kd, n = 1
# ADRBK1 = settings: read-out: apparent Kd; compound concentrations: 100 nM and 1000 nM (sheet 'Samples'), CATDS: 5.42741985746545E-2; n = 1
# AKT1 = settings: read-out: apparent Kd; compound concentrations: 100 nM and 1000 nM (sheet 'Samples'), CATDS: 5.4273018110040303E-2; n = 1
# AKT2 = settings: read-out: apparent Kd; compound concentrations: 100 nM and 1000 nM (sheet 'Samples'), CATDS: 6.3448544870815707E-2; n = 1
# CDK17 = settings: read-out: apparent Kd; compound concentrations: 100 nM and 1000 nM (sheet 'Samples'), CATDS: 4.6046417847887898E-2; n = 1
# CDK6 = settings: read-out: apparent Kd; compound concentrations: 100 nM and 1000 nM (sheet 'Samples'), CATDS: 4.5600576408269602E-2; n = 1
# CSNK1A1 = settings: read-out: apparent Kd; compound concentrations: 100 nM and 1000 nM (sheet 'Samples'), CATDS: 4.1256570238539701E-2; n = 1
# LIMK1 = settings: read-out: apparent Kd; compound concentrations: 100 nM and 1000 nM (sheet 'Samples'), CATDS: 4.6691533927662399E-2; n = 1
# MAP2K1 = settings: read-out: apparent Kd, compound concentrations: 100 nM and 1000 nM (sheet 'Samples'), n = 1
# MAP2K2 = settings: read-out: apparent Kd; compound concentrations: 100 nM and 1000 nM (sheet 'Samples'), CATDS: 5.0543278096989601E-2; n = 1
# NCL = settings: read-out: apparent Kd; compound concentrations: 100 nM and 1000 nM (sheet 'Samples'), CATDS: 4.2837987158590003E-2; n = 1
# NQO1 = settings: read-out: apparent Kd; compound concentrations: 100 nM and 1000 nM (sheet 'Samples'), CATDS: 5.1571181916601101E-2; n = 1
# PHKG2 = settings: read-out: apparent Kd; compound concentrations: 100 nM and 1000 nM (sheet 'Samples'), CATDS: 4.0833835587176903E-2; n = 1
# PIM2 = settings: read-out: apparent Kd; compound concentrations: 100 nM and 1000 nM (sheet 'Samples'), CATDS: 5.4197855398822901E-2; n = 1
# PIP4K2C = settings: read-out: apparent Kd; compound concentrations: 100 nM and 1000 nM (sheet 'Samples'), CATDS: 6.0471713091723403E-2; n = 1
# PRKAG1 = settings: read-out: apparent Kd; compound concentrations: 100 nM and 1000 nM (sheet 'Samples'), CATDS: 6.5107573303195193E-2; n = 1
# PYGL = settings: read-out: apparent Kd; compound concentrations: 100 nM and 1000 nM (sheet 'Samples'), CATDS: 4.9538207783530498E-2; n = 1
# VDAC3 = settings: read-out: apparent Kd; compound concentrations: 100 nM and 1000 nM (sheet 'Samples'), CATDS: 4.4574473592348701E-2; n = 1
# YES1 = settings: read-out: apparent Kd; compound concentrations: 100 nM and 1000 nM (sheet 'Samples'), CATDS: 6.4280508089749694E-2; n = 1
# ZAK = settings: read-out: apparent Kd; compound concentrations: 100 nM and 1000 nM (sheet 'Samples'), CATDS: 3.9848277554837802E-2; n = 1
# ACVR1 = settings: read-out: apparent Kd; compound concentrations: 100 nM and 1000 nM (sheet 'Samples'), CATDS: 5.3500871089908003E-2; n = 1
# ACVR2B = settings: read-out: apparent Kd; compound concentrations: 100 nM and 1000 nM (sheet 'Samples'), CATDS: 0.67080964654625497; n = 1
# BCR = settings: read-out: apparent Kd; compound concentrations: 100 nM and 1000 nM (sheet 'Samples'), CATDS: 8.1652957748264393E-2; n = 1
# BMPR1B = settings: read-out: apparent Kd; compound concentrations: 100 nM and 1000 nM (sheet 'Samples'), CATDS: 7.3247906456106002E-2; n = 1
# CDC7 = settings: read-out: apparent Kd; compound concentrations: 100 nM and 1000 nM (sheet 'Samples'), CATDS: 4.9206883035311198E-2; n = 1
# CDK4 = settings: read-out: apparent Kd; compound concentrations: 100 nM and 1000 nM (sheet 'Samples'), CATDS: 4.8870042780869302E-2; n = 1
# EPHA1 = settings: read-out: apparent Kd; compound concentrations: 100 nM and 1000 nM (sheet 'Samples'), CATDS: 7.9880542471912896E-2; n = 1
# GAK = settings: read-out: apparent Kd, n = 1
# NLK = settings: read-out: apparent Kd; compound concentrations: 100 nM and 1000 nM (sheet 'Samples'), CATDS: 5.29869352744404E-2; n = 1
# RIPK2 = settings: read-out: apparent Kd; compound concentrations: 100 nM and 1000 nM (sheet 'Samples'), CATDS: 0.100310805321257; n = 1
# RIPK3 = settings: read-out: apparent Kd; compound concentrations: 100 nM and 1000 nM (sheet 'Samples'), CATDS: 5.9537511979901002E-2; n = 1
# TGFBR2 = settings: read-out: apparent Kd, n = 1
# CDK7 = settings: read-out: apparent Kd; compound concentrations:100 nM and 1000 nM (sheet 'Samples'); n = 1
# CSNK1D = settings: read-out: apparent Kd; compound concentrations:100 nM and 1000 nM (sheet 'Samples'); n = 1
# NQO2 = settings: read-out: apparent Kd; compound concentrations:100 nM and 1000 nM (sheet 'Samples'); n = 1
# PRKD2 = settings: read-out: apparent Kd; compound concentrations:100 nM and 1000 nM (sheet 'Samples'); n = 1
# PRKD3 = settings: read-out: apparent Kd; compound concentrations:100 nM and 1000 nM (sheet 'Samples'); n = 1
# TGFBR1 = settings: read-out: apparent Kd; compound concentrations:100 nM and 1000 nM (sheet 'Samples'); n = 1
# TNIK = settings: read-out: apparent Kd; compound concentrations:100 nM and 1000 nM (sheet 'Samples'); n = 1
# TNK1 = settings: read-out: apparent Kd; compound concentrations:100 nM and 1000 nM (sheet 'Samples'); n = 1
# ACOX3 = settings: read-out: apparent Kd; compound concentrations: 100 nM and 1000 nM (sheet 'Samples'), CATDS: 0.63885197419414497; n = 1
# FECH = settings: read-out: apparent Kd; compound concentrations: 100 nM and 1000 nM (sheet 'Samples'), CATDS: 0.41072954272515799; n = 1
# [1] = compound concentrations:100 nM and 1000 nM (sheet 'Samples')
compound,measurement,setting,value
Cc1nnc(-c2ccc(C)c(-c3ccc(C(=O)Nc4cccc(C#N)c4)cc3)c2)o1 [GW607117X],potency estimated from few doses,"ACVR1B; compound concentrations: 100 nM and 1000 nM (sheet 'Samples'), CATDS: 5.7242163764382799E-2",1170 nM
same,potency estimated from few doses,ADRBK1,1290 nM
same,potency estimated from few doses,AKT1,1290 nM
same,potency estimated from few doses,AKT2,976 nM
same,potency estimated from few doses,CDK17,1810 nM
same,potency estimated from few doses,CDK6,1850 nM
same,potency estimated from few doses,CSNK1A1,2360 nM
same,potency estimated from few doses,LIMK1,1750 nM
same,potency estimated from few doses,MAP2K1; CATDS: 5.0029485958775197E-2,1510 nM
same,potency estimated from few doses,MAP2K2,1480 nM
same,potency estimated from few doses,NCL,2140 nM
same,potency estimated from few doses,NQO1,1420 nM
same,potency estimated from few doses,PHKG2,2420 nM
same,potency estimated from few doses,PIM2,1290 nM
same,potency estimated from few doses,PIP4K2C,1060 nM
same,potency estimated from few doses,PRKAG1,935 nM
same,potency estimated from few doses,PYGL,1550 nM
same,potency estimated from few doses,VDAC3,1950 nM
same,potency estimated from few doses,YES1,955 nM
same,potency estimated from few doses,ZAK,2580 nM
Oc1cc(Nc2ccnc3cc(I)ccc23)ccc1F [GW552771X],potency estimated from few doses,"ACVR1B; compound concentrations: 100 nM and 1000 nM (sheet 'Samples'), CATDS: 5.5704311303099698E-2",1050 nM
same,potency estimated from few doses,ACVR1,1220 nM
same,potency estimated from few doses,ACVR2B,4.54 nM
same,potency estimated from few doses,BCR,339 nM
same,potency estimated from few doses,BMPR1B,452 nM
same,potency estimated from few doses,CDC7,1710 nM
same,potency estimated from few doses,CDK4,1760 nM
same,potency estimated from few doses,EPHA1,359 nM
same,potency estimated from few doses,"GAK; compound concentrations: 100 nM and 1000 nM (sheet 'Samples'), CATDS: 0.131761231196901",109 nM
same,potency estimated from few doses,MAP2K1; CATDS: 4.7289887756517802E-2,2050 nM
same,potency estimated from few doses,NLK,1260 nM
same,potency estimated from few doses,RIPK2,204 nM
same,potency estimated from few doses,RIPK3,838 nM
same,potency estimated from few doses,"TGFBR2; compound concentrations: 100 nM and 1000 nM (sheet 'Samples'), CATDS: 0.233102504079717",32.2 nM
c1ccc(-c2n[nH]cc2-c2ccnc(-c3ccc(CNC4CCOCC4)cc3)c2)nc1 [GW709213X],potency estimated from few doses,ACVR1B; [1],39.1 nM
same,potency estimated from few doses,CDK7,1090 nM
same,potency estimated from few doses,CSNK1D,1500 nM
same,potency estimated from few doses,GAK; [1],1150 nM
same,potency estimated from few doses,NQO2,925 nM
same,potency estimated from few doses,PRKD2,195 nM
same,potency estimated from few doses,PRKD3,193 nM
same,potency estimated from few doses,TGFBR1,12.6 nM
same,potency estimated from few doses,TGFBR2; [1],1330 nM
same,potency estimated from few doses,TNIK,2410 nM
same,potency estimated from few doses,TNK1,445 nM
Cc1ccc(NC(=O)c2cccc(C#N)c2)cc1-c1ccc(C(=O)Nc2ccncc2)cc1 [GSK1398463A],potency estimated from few doses,ACOX3,513 nM
same,potency estimated from few doses,FECH,1300 nM
